Test results as given in PubChem BioAssay.
Where “and” joins values, the source holds several entries; their conditions need not be identical. Equal values may be shown once. The source holds several records for some structures; these can differ, active in one and inactive in another. Calls of active or inactive are those of the source.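 Rule for the calls, unless noted: active = mean z-score across replicates of 1.96 or higher in either the MELAS or the Rieske mutant cell line; inactive = the rest.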

Assay: viability loss with induced miR-34 in A549 – imaging, A549 dox-inducible miR-34, nuclei and caspase counts, primary screen (AID 1347080;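 active = compounds whose cell count with miR-34 switched on is under 0.7 times the count with it off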)
Settings: A549 miR-34 inducible, Hoechst nuclei count, 48 h; stronger effect = lower value; cell number ratio, induced over uninduced

Compound | fold change
CN1C(=O)C(c2c[nH]c3ccccc23)=C(c2c[nH]c3ccccc23)C1=O | 0.868 (inactive)
COc1ccc(COc2ccc(Cc3cnc(N)nc3N)cc2OC)cc1 | 0.931 (inactive)
CN(C)c1cc2c(Nc3ccc4c(cnn4Cc4ccccc4)c3)ncnc2cn1 | 1.64 (inactive)
N#Cc1c(NC(=O)c2ccccc2F)sc2c1CCCC2 | 0.993 (inactive)
O=C1NC(=O)C(c2c[nH]c3ccccc23)=C1c1c[nH]c2ccccc12 | 1.26 (inactive)
Cn1cc(C2=C(c3cn(CCCN)c4ccccc34)C(=O)NC2=O)c2ccccc21 | 1.52 (inactive)
Fc1ccc(-c2nc3n(c2-c2ccncc2)CCS3)cc1 | 0.866 (inactive)

Same assay, conditions: A549 miR-34 inducible, Hoechst nuclei count, 48 h; measured here: relative caspase fold change +Dox/-Dox

Compound | fold change
CN1C(=O)C(c2c[nH]c3ccccc23)=C(c2c[nH]c3ccccc23)C1=O | 1.05
COc1ccc(COc2ccc(Cc3cnc(N)nc3N)cc2OC)cc1 | 0.609
CN(C)c1cc2c(Nc3ccc4c(cnn4Cc4ccccc4)c3)ncnc2cn1 | 0.646
N#Cc1c(NC(=O)c2ccccc2F)sc2c1CCCC2 | 0.12
O=C1NC(=O)C(c2c[nH]c3ccccc23)=C1c1c[nH]c2ccccc12 | 0.968
Cn1cc(C2=C(c3cn(CCCN)c4ccccc34)C(=O)NC2=O)c2ccccc21 | 0.871
Fc1ccc(-c2nc3n(c2-c2ccncc2)CCS3)cc1 | 1.21

Same assay, conditions: A549 miR-34 inducible, Hoechst nuclei count, 48 h; measured here: total cells with miR-34 induction; stronger effect = lower value

Compound | cell count
CN1C(=O)C(c2c[nH]c3ccccc23)=C(c2c[nH]c3ccccc23)C1=O | 5070
COc1ccc(COc2ccc(Cc3cnc(N)nc3N)cc2OC)cc1 | 7300
CN(C)c1cc2c(Nc3ccc4c(cnn4Cc4ccccc4)c3)ncnc2cn1 | 3320
N#Cc1c(NC(=O)c2ccccc2F)sc2c1CCCC2 | 5190
O=C1NC(=O)C(c2c[nH]c3ccccc23)=C1c1c[nH]c2ccccc12 | 5130
Cn1cc(C2=C(c3cn(CCCN)c4ccccc34)C(=O)NC2=O)c2ccccc21 | 5190
Fc1ccc(-c2nc3n(c2-c2ccncc2)CCS3)cc1 | 4970

Same assay, conditions: A549 miR-34 inducible, Hoechst nuclei count, 48 h; measured here: total cells without miR-34 induction

Compound | cell count
CN1C(=O)C(c2c[nH]c3ccccc23)=C(c2c[nH]c3ccccc23)C1=O | 5840
COc1ccc(COc2ccc(Cc3cnc(N)nc3N)cc2OC)cc1 | 7840
CN(C)c1cc2c(Nc3ccc4c(cnn4Cc4ccccc4)c3)ncnc2cn1 | 2020
N#Cc1c(NC(=O)c2ccccc2F)sc2c1CCCC2 | 5220
O=C1NC(=O)C(c2c[nH]c3ccccc23)=C1c1c[nH]c2ccccc12 | 4070
Cn1cc(C2=C(c3cn(CCCN)c4ccccc34)C(=O)NC2=O)c2ccccc21 | 3420
Fc1ccc(-c2nc3n(c2-c2ccncc2)CCS3)cc1 | 5730

Assay: compounds altering HSF1 focus formation in cells – imaging, Selleck Cancer Library (AID 1347162; in the data active = plate-normalised HSF1 focus index below about 0.46)
Settings: human cells, HSF1 nuclear foci imaging, at 10 µM; SSMD: measured here: HSF1 foci SSMD mean; cell count: measured here: cell number; plate-normalised HSF1 focus index: stronger effect = lower value

Compound | SSMD | plate-normalised HSF1 focus index | cell count
CCn1c(-c2nonc2N)nc2cnc(Oc3cccc(NC(=O)c4ccc(OCCN5CCOCC5)cc4)c3)cc21 | 0.629 | 1.04 (inactive) | 7080
NC(=O)c1ccc(-c2nc(-c3ccc4c(c3)OCO4)c(-c3ccccn3)[nH]2)cc1 | 0.986 | 1.06 (inactive) | 7590
CN(C)CCOc1ccc(-c2nc(-c3ccc4c(c3)CC/C4=N\O)c(-c3ccncc3)[nH]2)cc1 | 1.6 | 1.1 (inactive) | 7550

Assay: MELAS cybrid and Rieske KO viability enhancers – cell-based, MELAS cybrids, Rieske KO mouse fibroblasts, CellTiter-Glo, primary screen (AID 1508586);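 note: z relative to plate mean and SD of compound and empty wells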
Settings: MELAS cybrid survival, low glucose, CellTiter-Glo 48 h; stronger effect = higher value

Compound | z-score
CCn1c(-c2nonc2N)nc2c(C#CC(C)(C)O)nc(OC[C@@H](N)c3ccccc3)cc21 | -0.774 (inactive)
COc1ccc(-c2cc3c(N)ncnc3o2)cc1 | 1.14 (inactive)
COc1cc(/C=N/Nc2ncnc3[nH]ncc23)ccc1O | 0.451 (inactive)
CN(C)c1cc2c(Nc3ccc4nc(Cc5ccccc5)[nH]c4c3)ncnc2cn1 | 0.173 (inactive)
FC(F)(F)c1ccc(-c2nn3ncccc3c2-c2ccnc(Nc3ccc4c(c3)OCCO4)n2)cc1 | 0.512 (inactive)
NS(=O)(=O)c1ccc(N=Nc2c(O)[nH]c3ccc(C(=O)NCCCn4ccnc4)cc23)cc1 | -0.0137 (inactive)
CN(c1ccc(NC(=O)Nc2ccc(OC(F)(F)F)cc2)cc1)c1ccnc(Nc2cccc(S(N)(=O)=O)c2)n1 | -1.15 (inactive)
CCn1c(-c2nonc2N)nc2cnc(Oc3cccc(NC(=O)c4ccc(OCCN5CCOCC5)cc4)c3)cc21 | -0.727 (inactive)
COc1cccc(-n2ncc3c(N/N=C/c4ccc(F)cc4)ncnc32)c1 | 1.48 (inactive)
COc1cc2ncn(-c3cc(OCc4ccccc4S(C)(=O)=O)c(C#N)s3)c2cc1OC | 0.713 (inactive)
COc1ccc(COc2ccc(Cc3cnc(N)nc3N)cc2OC)cc1 | -0.29 (inactive) and -0.397 (inactive)
CN(C)c1cc2c(Nc3ccc4c(cnn4Cc4ccccc4)c3)ncnc2cn1 | -0.0495 (inactive)
CN1CCC(n2cnc(-c3ccc(F)cc3)c2-c2ccnc(Nc3ccccc3)n2)CC1 | -0.528 (inactive)
N#Cc1c(NC(=O)c2ccccc2F)sc2c1CCCC2 | 0.104 (inactive) and 0.195 (inactive)
CC(=O)Nc1cccc(C#Cc2cncnc2Nc2ccc(OCc3cccc(F)c3)c(Cl)c2)c1 | -0.744 (inactive)
CCOc1ccc2c(-c3ccnc(Nc4cc(OC)cc(C(F)(F)F)c4)n3)cnn2n1 | 0.655 (inactive)
Nc1nccc(-c2c(-c3ccc(F)cc3)ncn2C2CCNCC2)n1 | -0.885 (inactive) and -0.815 (inactive)

Compound | z-score
NC(=O)c1ccc2c(-c3ccnc(NCCCO)n3)c(-c3ccc(F)cc3)nn2c1 | -0.11 (inactive)
Cn1cc(C2=C(c3cn(CCCSC(=N)N)c4ccccc34)C(=O)NC2=O)c2ccccc21 | 3.84 (active)
Fc1cccc(COc2ccc(Nc3ncnc4sc(-c5ccco5)cc34)cc2Cl)c1 | -0.906 (inactive)
Fc1cccc(COc2ccc(Nc3ncnc4cc(-c5ccc[nH]5)sc34)cc2Cl)c1 | -0.761 (inactive)
C#Cc1cccc(Nc2ncnc3ccc(OCCCCNCCS(C)(=O)=O)cc23)c1 | -0.125 (inactive)
O=S1CCN(Cc2ccc(-c3ccc4ncnc(Nc5ccc(OCc6ccccc6)c(Cl)c5)c4c3)o2)CC1 | 1.05 (inactive)
O=C1NC(=O)C(c2ccccc2Cl)=C1Nc1cccc(O)c1 | -0.289 (inactive)
NC(=O)c1ccc(-c2nc(-c3ccc4c(c3)OCO4)c(-c3ccccn3)[nH]2)cc1 | -0.87 (inactive) and -0.497 (inactive)
CN(C)CCOc1ccc(-c2nc(-c3ccc4c(c3)CC/C4=N\O)c(-c3ccncc3)[nH]2)cc1 | 0.717
FC(F)(F)c1cccc(Nc2nccc(-c3cnn4nc(-c5ccccc5)ccc34)n2)c1 | 1.22 (inactive)
Nc1ncnc2occ(-c3ccc(NC(=O)Nc4cc(C(F)(F)F)ccc4F)cc3)c12 | 0.841 (inactive) and 3.25 (active)
Cn1cc(/C=C2\C(=O)Nc3cccnc32)c2ccccc21 | 0.351 (inactive)
Cc1ccc(O)cc1Nc1ccnc2cc(-c3ccccn3)ccc12 | -0.612
Cn1c(-c2nonc2N)nc2cnccc21 | -0.058 (inactive)
Fc1ccc(-c2nc3n(c2-c2ccncc2)CCS3)cc1 | 1.07 (inactive)
COc1ccc(-c2oc3ncnc(N)c3c2-c2ccc(NC(=O)Nc3cc(C(F)(F)F)ccc3F)cc2)cc1 | -1.1 (inactive)
NS(=O)(=O)c1ccc(N=Nc2c(O)[nH]c3ccc(Cl)cc23)cc1 | 1.43 (inactive)
